Usually inhibition stands for the relative decrease from the control value, in per cent.

The structures appear in SMILES notation. Among all 1,000 compounds or so, about 200 (20%) were called active. Rule as the data show it: active = inhibition above about 55%; inactive = the rest. A selection follows. Measured potencies and affinities stand elsewhere.

Dual specificity protein phosphatase 3 (Homo sapiens), sequence (P51452 whole entry, looked up): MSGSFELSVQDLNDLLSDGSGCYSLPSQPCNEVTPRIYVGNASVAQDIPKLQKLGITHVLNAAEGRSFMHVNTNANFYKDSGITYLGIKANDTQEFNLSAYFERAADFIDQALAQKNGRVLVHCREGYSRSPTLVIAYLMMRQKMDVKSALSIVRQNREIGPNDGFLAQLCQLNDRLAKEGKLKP

This test has as its target Dual specificity protein phosphatase 3 (Homo sapiens) (UniProt P51452). Briefly: VHR1 phosphatase inhibitors, biochemical (AID 1878). To be noted: recombinant VHR phosphatase, fluorogenic substrate; at 13.3 µM; active compounds read high.
Regarding `O=C(NC(=S)Nc1ccccc1N1CCCC1)c1ccccc1Br`, the inhibition was -1.6% (inactive).

Consider `CCCCCC#CCC#CCC#CCC#CCCCC(=O)O`, for which the inhibition was 94.6% (active).

As to `O=C(CSc1n[nH]c(=O)[nH]c1=O)Nc1ccc2c(c1)C(=O)c1ccccc1C2=O`, the inhibition was 98% (active).

Regarding `O=C(C1CC1)N1N=C(c2cccc(Br)c2)CC1(O)C(F)(F)F` (configuration not stated), the inhibition is 2.7% (inactive).

Regarding `CN1C(C)(C)CC(NC(=O)c2ccco2)CC1(C)C`, the inhibition is -4.7% (inactive).

Take `NC(=S)N/N=C/c1ccc2cccc(OCc3ccccc3)c2n1`: the inhibition was 9.9% (inactive).

With `COc1ccccc1CCNC(=O)CNC(=O)c1ccc2ccccc2c1`, the inhibition was -4.1% (inactive).

Turning to `CCOC(=O)C1(CCc2ccccc2)CCN(CC(O)CO)CC1` (configuration not stated), the inhibition is -10.8% (inactive).

Regarding `O=C(COC(=O)CNC(=O)c1ccc(Cl)cc1Cl)Nc1ccc(N2CCOCC2)cc1`, the inhibition is 1.8% (inactive).

As to `O=C(Cn1c(=O)c2cccn2c2ccccc21)NCCCN1CCCCC1`, the inhibition is 2% (inactive).

For `O=C1C(Cl)=C(N2CCOCC2)C(=O)N1c1ccccc1F`, the inhibition was -7.3% (inactive).

Regarding `O=[N+]([O-])c1ccc(Oc2cccc3cccnc23)c(Cl)c1`, the inhibition is -14.5% (inactive).

Regarding `CCOC(=O)c1sc2nc(C)nc(NCc3ccc(Cl)cc3)c2c1C`, the inhibition was 0.5% (inactive).

In the case of `O=S(=O)(c1cc(Cl)ccc1Cl)N1CCc2ccccc21`, the inhibition was -1.3% (inactive).

As to `O=C(CSc1nc(-c2ccc(F)cc2)nc2c1Cc1ccccc1O2)Nc1cccc(C(=O)O)c1`, the inhibition is 96.6% (active).

Take `CC(C)Oc1ccc(C(=O)Nc2ccc(S(=O)(=O)N3CCN(C)CC3)cc2)cc1`: the inhibition is -10.6% (inactive).

`CCc1cc(=O)oc2c(C)c(OCC(=O)NCCCN3CCOCC3)ccc12`: the inhibition is 3.5% (inactive).

In the case of `COc1ccc(CCC(=O)NCCc2cnc[nH]2)cc1`, the inhibition is -0.5% (inactive).

As to `CN(C)CCN(CC1CCCN(Cc2ccccc2F)C1)C(=O)Cc1ccccc1F` (configuration not stated), the inhibition is -15.2% (inactive).

As for `CSc1ncc(C(=O)Nc2ccccc2C)c(C)n1`, the inhibition is 6.2% (inactive).

Turning to `COc1ccc(-c2nn(CCC#N)cc2C(=O)Nc2ccccc2Cl)cc1`, the inhibition was 2.2% (inactive).

In the case of `O=C(Cn1nc(-c2ccccc2)ccc1=O)N1CCCCC1`, the inhibition was -1.1% (inactive).

Consider `CC1=C(C(=O)Nc2cccc(C(=O)N3CCC(C(N)=O)CC3)c2)SCCO1`, for which the inhibition was 4.8% (inactive).

Consider `CCOc1ccc(-c2cc(C(=O)NCCCN3CCCC3)c3ccccc3n2)cc1`, for which the inhibition was -16.4% (inactive).

On to `CN1CC(=O)N2Cc3[nH]c4ccccc4c3C[C@H]2C1=O`, for which the inhibition is 11.2% (inactive).

On to `O=C(NCCc1cnc[nH]1)Nc1cccc(C(F)(F)F)c1`, for which the inhibition is -4.7% (inactive).

For the compound `CCC1CCCCN1CCCNC(=O)CN1C(=O)COc2ccc(S(=O)(=O)N3CCOCC3)cc21` (configuration not stated), the inhibition is 1.2% (inactive).

With `CCc1ccc(CN(C)C(=O)c2ccc3c(c2)OCCO3)cc1`, the inhibition was 11.2% (inactive).

Take `Cc1ccccc1-c1nc(CS(=O)(=O)CC(=O)NCCCN2CC(C)CC(C)C2)c(C)o1` (configuration not stated): the inhibition is 28.9% (inactive).

For `COC(=O)C1=CN(Cc2ccc(OC)cc2)C=C(C(=O)OC)C1c1ccc(O)c(OC)c1`, the inhibition was 8.4% (inactive).

As to `O=C(Nc1ccncc1)c1cc(-c2ccccn2)nc2ccc(Br)cc12`, the inhibition is 84.4% (active).

Take `COc1cc(/C=C2\SC(=O)N(Cc3ccc(F)cc3)C2=O)cc([N+](=O)[O-])c1O`: the inhibition was 53% (active).

`COc1ccc(C(=O)NCc2ccc(N3CCN(C)CC3)cc2)cc1`: the inhibition is 21.1% (inactive).

With `COC(=O)c1ccc(COc2ccc(C(C)(C)C)cc2)o1`, the inhibition is 29.7% (inactive).

With `O=C1NN(c2ccccc2)C(=O)/C1=C\c1ccccc1`, the inhibition was 5.2% (inactive).

Consider `COc1ccc(-n2nc(C(=O)Nc3ccc(OC)c(OC)c3)c3c4ccccc4n(C)c3c2=O)cc1`, for which the inhibition is 94.9% (active).

Consider `CCc1ccc(-c2cc(C(=O)NN3CCOCC3)c3ccccc3n2)s1`, for which the inhibition is -11.9% (inactive).

Take `Cc1ccc2c(c1)c(CC(=O)Nc1ccc(C)c(F)c1)c(C(=O)O)n2C`: the inhibition was -6.8% (inactive).

Take `COc1cc(C(=O)N2CCc3ccccc32)c([N+](=O)[O-])cc1OC`: the inhibition is 26.5% (inactive).

For the compound `Nc1nonc1-c1nc2ccccc2n1CC(=O)N/N=C/c1ccc(-c2cccc(C(=O)O)c2)o1`, the inhibition is 73.2% (active).

`O=C(Nc1ccccc1F)N1CCc2ccccc2C1`: the inhibition is -0.6% (inactive).

Consider `CC(c1ccccc1)N1CCn2c(nc3cc(NC(=O)NC4CCCCC4)ccc32)C1` (configuration not stated), for which the inhibition is -21.4% (inactive).

For `CC1CCCN(CCCNS(=O)(=O)c2ccc3c(c2)CCN3C(=O)C2CC2)C1` (configuration not stated), the inhibition is -6.7% (inactive).

As to `O=C1COc2ccc(S(=O)(=O)N3CCC(C(=O)NCc4ccc(F)cc4)CC3)cc2N1`, the inhibition was -1.8% (inactive).

`COc1ccc(CC(=O)Nc2cccc3c2CCCC3)cc1`: the inhibition was -12.1% (inactive).

On to `CN(c1ccccc1)S(=O)(=O)c1nnc(NC(=O)C2CCCCC2)s1`, for which the inhibition was -1.3% (inactive).

`CC1CCCCN1CCCNC(=O)CN1C(=O)c2cccnc2Oc2ccc(Cl)cc21` (configuration not stated): the inhibition was -4.5% (inactive).

For `O=C(Nc1cccc2cccnc12)c1cccc(Cl)c1`, the inhibition is 2.2% (inactive).

Consider `O=C(O)CC1OCC=C2CN3CCC45c6ccccc6NC4C1C2CC35` (configuration not stated), for which the inhibition was -2.6% (inactive).

Regarding `CCC(=O)N1CCN(c2ccc(NC(=O)c3ccc(N4CCOCC4)c([N+](=O)[O-])c3)cc2)CC1`, the inhibition was -6.9% (inactive).

Regarding `COc1cc(/C=N/n2c(C)nc3ccccc3c2=O)ccc1O`, the inhibition is 16.3% (inactive).

For `C/C(=N\NC(=O)c1cc(O)cc(O)c1)c1ccc(NC(=O)Cc2ccccc2)cc1`, the inhibition was 96.6% (active).

As to `C=C(C)CCC(C)N1CCC(n2nccc2NC(=O)CCCc2ccccc2)CC1` (configuration not stated), the inhibition is -2.3% (inactive).

`CN1CCCN(C(=O)c2cccc(Cl)c2)CC1`: the inhibition was -8.6% (inactive).

Take `CC1CCCCN1CC(O)COc1ccc(OCC(O)CN2CCCCC2C)cc1` (configuration not stated): the inhibition was -5.3% (inactive).

Regarding `Cc1ccc2oc(Nc3nc(-c4ccccc4)cc(=O)[nH]3)nc2c1`, the inhibition is 61.1% (active).

`Cc1cc(C)cc(NCc2cc(=O)oc3cc(C)c(O)cc23)c1`: the inhibition was 8.5% (inactive).

Consider `COc1ccc(Cl)cc1NCCC(O)c1ccc(F)cc1` (configuration not stated), for which the inhibition is -9.5% (inactive).

In the case of `CCC(=O)Nc1c(-c2ccc(Cl)cc2)c(=O)c2ccccc2n1C`, the inhibition is -1.5% (inactive).

Consider `Cc1ccc(CN2CCN(Cc3cccc(C)n3)CC2CCO)cc1` (configuration not stated), for which the inhibition is 3.8% (inactive).

With `CCOc1cc2[nH]c(=S)n(Cc3ccc(C(=O)NCCCOC)cc3)c(=O)c2cc1OCC`, the inhibition is 11.5% (inactive).

In the case of `CC(=O)Nc1nc(C)c(-c2nc3ccc([N+](=O)[O-])cc3[nH]2)s1`, the inhibition was 1% (inactive).

Regarding `Nc1c(C(=O)NC2CC2)sc2nc3c(c(-c4ccco4)c12)CC/C3=C/c1ccco1`, the inhibition was 11.4% (inactive).

Regarding `CCN1CCN(CCCNC(=O)CNC(=O)c2nn(-c3ccc(OC)cc3OC)c(=O)c3ccccc23)CC1`, the inhibition is 38.3% (inactive).

`CCOC(=O)c1sc(=NC(=O)c2c(F)cccc2F)n(C)c1C`: the inhibition is 26.7% (inactive).

In the case of `CC(C)C(=O)N1CCC(n2nccc2NC(=O)CCc2ccccc2)CC1`, the inhibition is -2.1% (inactive).

For `CN(C)N1C(N)=C(C#N)C(c2cccc(Cl)c2)C2=C1CCCC2=O` (configuration not stated), the inhibition was 0.6% (inactive).

For `COc1ccc(Cl)cc1-n1c(=S)sc2c(=O)n(-c3ccc(F)cc3)c(SCC(=O)O)nc21`, the inhibition is -3.3% (inactive).

Consider `Cc1cc(C)c(S(=O)(=O)/N=C2/C=C(Sc3ncn[nH]3)C(=O)c3ccccc32)cc1C`, for which the inhibition was 15.8% (inactive).

As for `Cc1ccc2cc(CN(CC3CCCO3)C(=O)c3cccs3)c(=O)[nH]c2c1` (configuration not stated), the inhibition was -11.2% (inactive).

`CSc1sccc1/C=C(/C#N)C(=O)c1ccco1`: the inhibition was 28.9% (inactive).

Consider `Cc1ccc(Cn2c(N3CCNCC3)nc3c2c(=O)[nH]c(=O)n3C)cc1`, for which the inhibition was 3.7% (inactive).

Regarding `CCCN1CCN(CCCNC(=O)c2ccc(CS(=O)c3ccccc3C)o2)CC1` (configuration not stated), the inhibition is 1.2% (inactive).

For `c1ccc(NC2=NCCCS2)cc1`, the inhibition was -2.2% (inactive).

Turning to `Cc1ccccc1C1NC(=O)c2ccccc2O1` (configuration not stated), the inhibition is -14% (inactive).

In the case of `COc1ccc2c(c1)cc1c(=O)n(CC(=O)NC(C)CCc3ccccc3)nc(C)n12` (configuration not stated), the inhibition is -4% (inactive).

As to `CC1CCN(Cc2nnnn2CCCC(=O)N(C)C(C)c2ccccn2)CC1` (configuration not stated), the inhibition is 7.9% (inactive).

On to `O=C(O)C1Nc2c(Cl)cc(Cl)cc2C2C=CCC12` (configuration not stated), for which the inhibition is 89.8% (active).

`Cc1cc(Br)c(S(=O)(=O)NCc2cccnc2)cc1C`: the inhibition was 5.2% (inactive).

Turning to `COc1cc(CNc2ccc(N3CCN(C(C)=O)CC3)cc2)ccc1OCc1ccc(F)cc1`, the inhibition was -8.4% (inactive).

Regarding `CC(C)c1ccc(NS(=O)(=O)c2cccc3cccnc23)cc1`, the inhibition is -1% (inactive).

Turning to `CC(O)CNc1nc2c(c(=O)n(Cc3ccc(Cl)cc3)c(=O)n2C)n1C` (configuration not stated), the inhibition was 27.1% (inactive).

On to `CC(=O)N1CC(=O)Nc2ccc(F)cc2C1c1ccccc1` (configuration not stated), for which the inhibition was 32.3% (inactive).

For `O=C(O)c1ccc(NC(=S)NC(=O)C(c2ccccc2)c2ccccc2)cc1`, the inhibition is -6.3% (inactive).

Take `CCOc1ccc(C(=O)N2CCC3(CC2)NCCc2[nH]cnc23)cc1`: the inhibition is -8.9% (inactive).

For the compound `COc1ccccc1N1CCN(C2CCCN(C(=O)CCC(=O)N(C)C)C2)CC1` (configuration not stated), the inhibition is -13.2% (inactive).

For the compound `O=[N+]([O-])c1ccc(-c2nnc(S)n2-c2ccccc2)cc1`, the inhibition was -5.8% (inactive).

As to `COc1cc(OC)nc(Oc2cc(C=O)ccc2OC)n1`, the inhibition is 19.7% (inactive).

As for `O=C(NCCc1ccccc1)C1CC(=O)N(CCc2ccccc2)C1` (configuration not stated), the inhibition is -8.3% (inactive).

As to `COCCN(C(=O)CCC(=O)Nc1nccs1)C(C(=O)NCCC(C)C)c1ccc(OC)cc1` (configuration not stated), the inhibition was -22% (inactive).

With `CCc1nn(CC(=O)NCc2ccccc2Cl)c(=O)c2cccn12`, the inhibition is 17.5% (inactive).

Take `COC(=O)c1ccccc1NC(=O)CCS(=O)(=O)c1ccc(Br)cc1`: the inhibition was 89.7% (active).
